Measurements published in PubChem BioAssay AID1159580 (chemical genetic matrix, 2015).
About 2,000 (36%) of roughly 5,500 compounds were called active. Inconclusive results (about 18%) are left out. Cut-off read from the data, not from the text of the source: active = normalized growth mostly below about 0.91 (no sharp cut-off); inconclusive = no clear call, values can overlap the other calls; inactive = mostly above about 0.92. The list shows a part of the results.

Assay: chemical genetic growth profiling, strain panel (AID 1159580);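 note: tested at 20 µM; growth read once vehicle control cultures reached saturation at 30 °C; 1 = growth at the plate median or of vehicle wells; lower values mean less growth of the strain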
Conditions: growth OD

Measured: normalized growth

CC1CCC2(OC1)OC1CC3C4CC[C@H]5C[C@@H](O)CC[C@]5(C)C4CC(=O)[C@]3(C)C1C2C (some centres not stated)
inactive: S. cerevisiae deletion strains, locus YJR075W, strain HOC1, stronger effect = lower value 1.01 | S. cerevisiae deletion strains, locus YKL009W, strain mrt4, stronger effect = lower value 0.965 | S. cerevisiae deletion strains, locus YKL068W, stronger effect = lower value 0.992 | S. cerevisiae deletion strains, locus YKL085W, strain MDH1 (second series), stronger effect = lower value 0.989 | S. cerevisiae deletion strains, locus YKL085W, strain MDH1, stronger effect = lower value 0.989 | S. cerevisiae deletion strains, locus YKL160W, strain elf1, stronger effect = lower value 1.01 | S. cerevisiae deletion strains, locus YKL190W, strain CNB1, stronger effect = lower value 1.01 | S. cerevisiae deletion strains, locus YKR001C, strain vps1, stronger effect = lower value 0.98 | S. cerevisiae deletion strains, locus YKR026C, strain gcn3, stronger effect = lower value 1.02 | S. cerevisiae deletion strains, locus YKR091W, strain srl3, stronger effect = lower value 1.01 | S. cerevisiae deletion strains, locus YLL001W, strain dnm1, stronger effect = lower value 0.987 | S. cerevisiae deletion strains, locus YLL026W, stronger effect = lower value 1.01 | S. cerevisiae deletion strains, locus YLL041C, strain sdh2, stronger effect = lower value 1 | S. cerevisiae deletion strains, locus YLR027C, strain aat2, stronger effect = lower value 1 | S. cerevisiae deletion strains, locus YLR039C, strain RIC1, stronger effect = lower value 0.972 | S. cerevisiae deletion strains, locus YLR058C, strain SHM2, stronger effect = lower value 1.01 | S. cerevisiae deletion strains, locus YLR102C, strain apc9, stronger effect = lower value 0.982 | S. cerevisiae deletion strains, locus YLR113W, strain HOG1, stronger effect = lower value 0.97 | S. cerevisiae deletion strains, locus YLR221C, strain rsa3, stronger effect = lower value 0.994 | S. cerevisiae deletion strains, locus YLR258W, strain gsy2, stronger effect = lower value 0.995 | S. cerevisiae deletion strains, locus YLR262C, strain YPT6 (second series), stronger effect = lower value 0.97 | S. cerevisiae deletion strains, locus YLR262C, strain YPT6, stronger effect = lower value 0.993 | S. cerevisiae deletion strains, locus YLR268W, strain sec22, stronger effect = lower value 0.952 | S. cerevisiae deletion strains, locus YLR320W, strain mms22, stronger effect = lower value 0.975 | S. cerevisiae deletion strains, locus YLR330W, strain CHS5, stronger effect = lower value 1.02 | S. cerevisiae deletion strains, locus YLR342W, strain FKS1 (second series), stronger effect = lower value 1.06 | S. cerevisiae deletion strains, locus YLR342W, strain FKS1, stronger effect = lower value 1 | S. cerevisiae deletion strains, locus YLR357W, strain rsc2, stronger effect = lower value 0.992 | S. cerevisiae deletion strains, locus YLR370C, strain arc18, stronger effect = lower value 1.02 | S. cerevisiae deletion strains, locus YLR371W, strain rom2, stronger effect = lower value 0.976 | S. cerevisiae deletion strains, locus YLR384C, strain iki3, stronger effect = lower value 1.02 | S. cerevisiae deletion strains, locus YLR418C, strain cdc73, stronger effect = lower value 0.934 | S. cerevisiae deletion strains, locus YML016C, strain PPZ1, stronger effect = lower value 1.01 | S. cerevisiae deletion strains, locus YML032C, strain rad52, stronger effect = lower value 0.965 | S. cerevisiae deletion strains, locus YML120C, strain ndi1, stronger effect = lower value 1 | S. cerevisiae deletion strains, locus YML124C, strain tub3, stronger effect = lower value 0.981 | S. cerevisiae deletion strains, locus YMR058W, strain fet3, stronger effect = lower value 1.03 | S. cerevisiae deletion strains, locus YMR078C, strain ctf18, stronger effect = lower value 1.01 | S. cerevisiae deletion strains, locus YMR125W, strain sto1, stronger effect = lower value 1.04 | S. cerevisiae deletion strains, locus YMR129W, stronger effect = lower value 1.03 | S. cerevisiae deletion strains, locus YMR205C, strain PFK2, stronger effect = lower value 1 | S. cerevisiae deletion strains, locus YMR223W, strain ubp8, stronger effect = lower value 0.999 | S. cerevisiae deletion strains, locus YMR231W, strain pep5, stronger effect = lower value 1.02 | S. cerevisiae deletion strains, locus YMR263W, strain SAP30, stronger effect = lower value 1.01 | S. cerevisiae deletion strains, locus YMR307W, strain GAS1, stronger effect = lower value 1.01 | S. cerevisiae deletion strains, locus YNL067W, strain RPL9B, stronger effect = lower value 0.991 | S. cerevisiae deletion strains, locus YNL071W, strain lat1, stronger effect = lower value 1.02 | S. cerevisiae deletion strains, locus YNL128W, strain TEP1, stronger effect = lower value 1.01 | S. cerevisiae deletion strains, locus YNL153C, strain GIM3, stronger effect = lower value 0.992 | S. cerevisiae deletion strains, locus YNL183C, strain NPR1, stronger effect = lower value 0.943 | S. cerevisiae deletion strains, locus YNL209W, strain ssb2, stronger effect = lower value 1.01 | S. cerevisiae deletion strains, locus YNL233W, strain BNI4, stronger effect = lower value 0.998 | S. cerevisiae deletion strains, locus YNL248C, strain rpa49, stronger effect = lower value 1.02 | S. cerevisiae deletion strains, locus YNL250W, strain rad50, stronger effect = lower value 0.98 | S. cerevisiae deletion strains, locus YNL271C, strain bni1, stronger effect = lower value 0.979 | S. cerevisiae deletion strains, locus YNL298W, strain CLA4, stronger effect = lower value 0.983 | S. cerevisiae deletion strains, locus YNL307C, strain MCK1, stronger effect = lower value 0.982 | S. cerevisiae deletion strains, locus YNL322C, strain KRE1 (second series), stronger effect = lower value 1.01 | S. cerevisiae deletion strains, locus YNL322C, strain KRE1, stronger effect = lower value 1.01 | S. cerevisiae deletion strains, locus YNR049C, strain mso1, stronger effect = lower value 1 | S. cerevisiae deletion strains, locus YNR052C, strain pop2, stronger effect = lower value 0.982 | S. cerevisiae deletion strains, locus YOL006C, strain TOP1, stronger effect = lower value 1.01 | S. cerevisiae deletion strains, locus YOL012C, strain htz1 0.834 | S. cerevisiae deletion strains, locus YOL147C, strain pex11, stronger effect = lower value 0.993 | S. cerevisiae deletion strains, locus YOR001W, strain rrp6, stronger effect = lower value 0.983 | S. cerevisiae deletion strains, locus YOR061W, strain CKA2, stronger effect = lower value 1.01 | S. cerevisiae deletion strains, locus YOR069W, strain VPS5, stronger effect = lower value 1.01 | S. cerevisiae deletion strains, locus YOR070C, strain gyp1, stronger effect = lower value 1.01 | S. cerevisiae deletion strains, locus YOR080W, strain dia2, stronger effect = lower value 1.04 | S. cerevisiae deletion strains, locus YOR083W, strain WHI5, stronger effect = lower value 0.957 | S. cerevisiae deletion strains, locus YOR106W, strain vam3, stronger effect = lower value 1.02 | S. cerevisiae deletion strains, locus YOR136W, strain idh2, stronger effect = lower value 0.995 | S. cerevisiae deletion strains, locus YOR144C, strain elg1, stronger effect = lower value 0.989 | S. cerevisiae deletion strains, locus YOR184W, strain ser1, stronger effect = lower value 0.96 | S. cerevisiae deletion strains, locus YOR231W, strain MKK1, stronger effect = lower value 0.963 | S. cerevisiae deletion strains, locus YOR265W, strain rbl2, stronger effect = lower value 1.01 | S. cerevisiae deletion strains, locus YOR270C, strain vph1, stronger effect = lower value 1.02 | S. cerevisiae deletion strains, locus YOR290C, strain snf2, stronger effect = lower value 1.03 | S. cerevisiae deletion strains, locus YOR316C, strain cot1, stronger effect = lower value 0.991 | S. cerevisiae deletion strains, locus YPL051W, strain arl3, stronger effect = lower value 1.02 | S. cerevisiae deletion strains, locus YPL055C, strain LGE1, stronger effect = lower value 1.02 | S. cerevisiae deletion strains, locus YPL078C, strain atp4, stronger effect = lower value 1.06 | S. cerevisiae deletion strains, locus YPL106C, strain sse1, stronger effect = lower value 1.02 | S. cerevisiae deletion strains, locus YPL240C, strain hsp82, stronger effect = lower value 1.01 | S. cerevisiae deletion strains, locus YPL241C, strain CIN2, stronger effect = lower value 1.01 | S. cerevisiae deletion strains, locus YPL256C, strain CLN2, stronger effect = lower value 0.963 | S. cerevisiae deletion strains, locus YPR119W, strain clb2, stronger effect = lower value 0.989 | S. cerevisiae deletion strains, locus YPR141C, strain kar3, stronger effect = lower value 0.986 | S. cerevisiae deletion strains, locus YPR163C, strain tif3, stronger effect = lower value 0.98 | S. cerevisiae deletion strains, locus YPR167C, strain met16, stronger effect = lower value 0.99 | S. cerevisiae deletion strains, strain wtn01, stronger effect = lower value 0.96 | S. cerevisiae strains, strain wild type, stronger effect = lower value 1.01
